Screening data as filed in PubChem BioAssay.
mHTT-CaM PPI inh – disrupts binding of mutant huntingtin to calmodulin; P42858; AlphaScreen His-mHTT/GST-CaM binding, luminescence; inhibition, % at 15 µM; actives 3.6% (n = 190,000); AID 1671202;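 note: 0% = both proteins with DMSO and 100% = one protein alone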
Pf apPOL block – Pf-apPOL DNA polymerase inhibition | inhibition, % at 10 µM | AID 1794808 | Recombinant Pf-apPOL, molecular beacon fluorescence, 1.5 h | actives 0.25% (n = 210,000)
* = called active by the depositor; i = inactive; x = not tested or not shown; ! = not confirmed by another sample. In the library only some 3.6% were active in any assay of this set; here they are far more common. Cut-off read from the data, not from the text of the source: active = inhibition above about 50%; inactive = the rest.

SMILES	mHTT-CaM PPI inh	Pf apPOL block
O=C(NC1CC1)c1ccc(OCC2CCCN2C(=O)Cc2ccc(Cl)cc2)cc1 (centres undefined)	3	1
Cc1cc(=O)n(CC(=O)Nc2ccccc2Cl)c(N2CCCCC2)n1	-18	1
Cc1ccc(C(=O)N2CCC3(CC2)NC(=O)c2ccc(F)cc2N3C)c(C)c1	0	-2
O=C(NC1CC1)c1ccc(OCC2CCCN(C(=O)CC3CCCCC3)C2)cc1 (centres undefined)	2	2
CCN1CCn2cc(C(=O)N3CCN(c4ccccc4)CC3)nc2C1	5	-2
Cc1ccc(I)cc1S(=O)(=O)n1nnc2ccccc21	2	-2
CCOc1ccc2nc(C)cc(Nc3cc(Cl)ccc3OC)c2c1	27	-4
CCc1c(C(=O)O)nnn1-c1ccccc1F	0	3
COc1ccc(NC(NC(=O)c2ccc(Cl)cc2)C(Cl)(Cl)Cl)cc1 (centres undefined)	57*	-8
CCc1ccc(O)c(N=Cc2cc(I)ccc2O)c1	54*	14
COc1cccc(NC(=O)N2CCC(c3cc(-c4cccc(OC)c4)n[nH]3)CC2)c1	30	-2
CCCn1c(C2CCN(C(=O)Nc3cc(Cl)ccc3C)C2)nc2cccnc21 (centres undefined)	-1	-8
CN(C)C1=C(Nc2cccc(I)c2)C(=O)c2ccccc2C1=O	92*	-4
CC(C)c1ccc(OCC(=O)N2CCCCC2CCN2CCCCC2)cc1 (centres undefined)	8	-11
COc1ccccc1OCC(=O)Nc1ccc(C(C)=O)cc1	-4	8
COc1ccccc1CC(=O)N1CCCC2(C1)Nc1ccccc1NC2=NC(C)(C)C (centres undefined)	59*	6
CC(C)CC(=O)N1CCc2cn(CC(C)C)c3cccc(c23)C1	41	-1
Cc1ccc(NC(=O)N2CCCC2c2nc(-c3ccc(F)cc3F)no2)c(C)c1 (centres undefined)	-2	0
CCOC(=O)C1CCN(CC(O)COc2ccc(C34CC5CC(CC(C5)C3)C4)cc2)CC1 (centres undefined)	30	-2
COc1ccc(OC)c(NC(=O)c2c(NCc3cccs3)sc3c2CCC(C)C3)c1 (centres undefined)	66*	-17
Cc1ccc(C(=O)N=C2SCCN2C(=O)c2ccc(C)s2)s1	87*	0
Cc1cccc(N2CCN(C(=O)/C=C3\Sc4ccccc4NC3=O)CC2C)c1 (centres undefined)	28	4
COc1cc(/C=C/c2nc3ccccc3c(=O)n2-c2ccccc2[N+](=O)[O-])ccc1O	50*	5
CCCCSc1nnc2c(n1)OC(c1cc3c(cc1[N+](=O)[O-])OCO3)Nc1ccccc1-2 (centres undefined)	77*	-4
CC(C)Cn1c(C2CCN(C(=O)c3ccc(Cl)s3)C2)nc2ccncc21 (centres undefined)	0	-2
SMILES	mHTT-CaM PPI inh	Pf apPOL block
CCC(=O)NCc1nc2c(n1C)CN(C(=O)Cc1cccc(C)c1)CC2	2	-2
Cc1ccc(CCN2C(=O)CCC2(C)C(=O)NCCCOC(C)C)cc1 (centres undefined)	6	-2
Cc1cccc(OCC(=O)Nc2ccc(Nc3ccccc3)cc2)c1	74*	1
COc1cccc(Oc2nccnc2N2CCC(C(=O)Nc3ccc(C)c(F)c3)CC2)c1	7	-3
O=S(=O)(NCCSCc1ccc(Cl)cc1)c1ccc2c(c1)OCCO2	-5	-1
COc1ccccc1N1CCN(C(=O)c2cn3cc(C)ccc3n2)CC1	-3	-1
COc1ccccc1C(=O)N1CCC(COc2ccc(C(=O)N3CCCC3)cc2)CC1	9	-1
CCc1cc(N2CCCC2)n2ncnc2n1	-12	-3
COc1ccc2c(c1)CN(c1ccc(Br)cc1)CO2	46	-4
CCCC1c2ccc(C)n2CCN1C(=O)Nc1ccc(F)c(Cl)c1 (centres undefined)	90*	2
CCN1C(=O)C(=Cc2ccc(O)c(OC)c2)SC1=S	39	-26
Nc1ccc(C2Nc3ccccc3C3C=CCC32)cc1 (centres undefined)	85*	-11
COc1ccc(NC(=O)N(CCCN2CCOCC2)Cc2cccnc2)c(OC)c1	-1	68*
COc1cc(-c2nc(N3CCCC(C)C3)c3ccccc3n2)cc(OC)c1OC (centres undefined)	-5	-2
COc1cccc(CNC(=O)N2CCC3(CC2)Nc2ccccc2-n2cccc23)c1	61*	-5
COc1cc(O)c(C(CC(=O)N2CCN(c3ccccc3)CC2)c2ccc(N(C)C)cc2)c(OC)c1 (centres undefined)	74*	-6
CCOC(=O)c1ccc(NC(=O)CN2CCN(c3ccc(OC)cc3)C2=O)cc1	-7	-1
CC1=NN(c2cccc(Cl)c2)C(=O)/C1=C/c1ccc(Br)c([N+](=O)[O-])c1	81*	-3
O=C(Nc1cccc2ncccc12)C(c1ccccc1)n1cccc1 (centres undefined)	78*	26
CCCn1c(=O)c(C(=O)NCc2ccccc2Cl)c(O)c2ccccc21	4	-4
Cc1ccc(OCCn2c(SCC(N)=O)nc3ccccc32)cc1	17	2
COc1cc(C=C(C#N)c2nc(-c3cc4cc(Br)ccc4oc3=O)cs2)cc(OC)c1OC(C)=O	-4	-4
c1ccc2c(c1)nnn2CCSCCn1nnc2ccccc21	1	5
COc1ccc(C2CC(c3ccccc3O)=NC3(CCN(C(C)=O)CC3)N2)cc1OC (centres undefined)	51*	-3
O=C(O)C1CC=CCC1c1ccc(Cl)cc1Cl (centres undefined)	x	-1
SMILES	mHTT-CaM PPI inh	Pf apPOL block
CC(=O)Nc1nc2cc3sc(NC(C)=O)nc3cc2s1	-6	53*!
O=C1Nc2ccc(Br)cc2/C1=C/c1ccco1	72*	-5
COc1ccc(NC(=O)c2ccc(N(Cc3ccc(Cl)cc3)S(C)(=O)=O)cc2)cc1OC	38	-2
O=C(Nc1ccc(N2CCCC2)cc1)c1ccccc1F	88*	-5
CC(C)Oc1ccc(-c2nc3s/c(=C\c4ccc(N(C)C)cc4)c(=O)n3n2)cc1	2	-5
c1csc(Cc2cccs2)c1	-8	x
O=C(Cc1cccs1)N1CCC(COc2ccc(C(=O)N3CCOCC3)cc2)CC1	0	0
CCN(CC)c1ccc(C=Nc2ccccc2)c(O)c1	8	-6
O=C(c1ccccc1)N1CCCC(c2ccnc(-c3ccc(F)cc3)n2)C1 (centres undefined)	13	-4
O=S(=O)(NCc1ccccc1Cl)c1ccc2nc(-c3ccccc3)[nH]c2c1	25	6
OC(CN1CCNCC1)Cn1c2ccccc2c2ccccc21 (centres undefined)	1	3
COCC(=O)NCc1ccccc1Cl	2	-13
O=[N+]([O-])c1cccnc1N/N=C/c1cc(Br)c(Br)o1	i	x
Cc1ccc(C)c(NC(=O)c2ccc(C(C)(C)C)cc2)c1	-10	-10
CCCn1c(-c2ccc(S(=O)(=O)N3CCOCC3)cc2)csc1=Nc1ccccc1	18	-8
COCc1cccc(NC(=O)c2cccc(Br)c2)c1	-11	54*
